A short description of experiment [1]: NCI Yeast Anticancer Drug Screen. Data for the rad50 strain (AID 155).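 Further: 0% = growth of vehicle-only cultures of the same strain.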 To be noted: S. cerevisiae rad50 strain growth inhibition; at 50.0 µM; stronger effect = higher value. Put shortly: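 A DNA repair-deficient yeast mutant serves as the test organism; compound-induced growth inhibition is calculated against vehicle-treated cells.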
A short description of experiment [2]: NCI Yeast Anticancer Drug Screen. Data for the mec2-1 strain (AID 157). To be noted: S. cerevisiae mec2-1 strain, at 50.0 µM, stronger effect = higher value. Put shortly:
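Each compound was tested on mec2-1 yeast, a strain altered in DNA damage repair or cell cycle control. Growth inhibition is reported relative to vehicle.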

Experiment [3] is described as follows: NCI Yeast Anticancer Drug Screen. Data for the sgs1 mgt1 strain (AID 161).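 Further: 0% = growth of cultures given vehicle only.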 To be noted: S. cerevisiae sgs1 mgt1 strain, at 50.0 µM, stronger effect = higher value. Summed up:
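Read-out: growth inhibition vs vehicle controls. Cells: mutant yeast strain deficient in DNA damage repair.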

Experiment [4] in a line: NCI Yeast Anticancer Drug Screen. Data for the cln2 rad14 strain (AID 165).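 Further: 0% = growth equal to vehicle treated cultures.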 To be noted: S. cerevisiae cln2 rad14 strain, at 50.0 µM, stronger effect = higher value. Put shortly:
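Test compounds were added to cln2 rad14 yeast cultures; inhibition of growth was then determined by comparison with vehicle treatment.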

Experiment [5] in a line: NCI Yeast Anticancer Drug Screen. Data for the bub3 strain (AID 167). To be noted: S. cerevisiae bub3 mutant strain, at 50.0 µM, stronger effect = higher value. Put shortly: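 Inhibition values come from growth of compound-treated mutant yeast normalised to vehicle-treated controls.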
The nature of experiment [6]: NCI Yeast Anticancer Drug Screen. Data for the mlh1 rad18 strain (AID 175). To be noted: S. cerevisiae mlh1 rad18 strain growth inhibition; at 50.0 µM; stronger effect = higher value. Summed up:
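Inhibition values reflect reduced growth of mutant yeast versus vehicle-treated controls following compound exposure; the mutations affect DNA damage repair.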

“And” between values parts separate entries of the source, which are not always exact repeats. Equal entries are not always repeated. This is part of a sample that, as a whole, favours compounds with a hit. Of some 79,000 tested, about 15% had one in any assay. Some compounds were tested as several samples or in several runs, with calls that do not always agree. The source made the active and inactive calls. No stated cut-off is given here; in the data, active means growth inhibition above about 70%; inactive means the rest.

With `CCCCCCCCCCSCC(CO)NC(=O)/C=C/c1c(C)[nH]c(=O)[nH]c1=O` (configuration not stated), the growth inhibition in experiment [1] was 1.95% (inactive) and 30.7% (inactive); in experiment [2] it was -13.7% (inactive) and 15.2% (inactive); in experiment [3], 2.45% (inactive) and 2% (inactive); in experiment [4], -27.2% (inactive) and 14.8% (inactive); in experiment [5], -14.4% (inactive) and -14% (inactive); in experiment [6], 9.55% (inactive) and -47.1% (inactive).
For the compound `Nc1ccc2ccc(O)cc2c1`, the growth inhibition in experiment [1] is 24.8% (inactive) and 29.8% (inactive); in experiment [2] it was -0.5% (inactive) and 8.5% (inactive); in experiment [3], 24.9% (inactive) and 16.8% (inactive); in experiment [4] it was 21.8% (inactive) and -22.2% (inactive); in experiment [5], 13.6% (inactive) and 25.8% (inactive); in experiment [6] it was 19% (inactive) and 24.6% (inactive).
As to `CN(C)CC1CCCC1=O` (configuration not stated), the growth inhibition is 7.15% (inactive) and 1.25% (inactive) in experiment [1]; -0.95% (inactive) and -7.1% (inactive) in experiment [2]; 5.8% (inactive) and -22.7% (inactive) in experiment [3]; 1.75% (inactive) and 8.6% (inactive) in experiment [4]; -0.75% (inactive) and 8.25% (inactive) in experiment [5]; 4.6% (inactive) and 11.3% (inactive) in experiment [6].
Consider `O=C1CCCCC1C(O)c1ccc([N+](=O)[O-])cc1` (configuration not stated), for which the growth inhibition is 0.05% (inactive) and -2.7% (inactive) in experiment [1]; 16.1% (inactive) and -5.9% (inactive) in experiment [2]; 10.7% (inactive) and -2.35% (inactive) in experiment [3]; -2.35% (inactive) and -15.2% (inactive) in experiment [4]; 5.3% (inactive) and -5.1% (inactive) in experiment [5]; 16.1% (inactive) and -6.85% (inactive) in experiment [6].
`CC(=O)O[C@@H]1C[C@H](C)CC[C@H]1C(C)C`: the growth inhibition in experiment [1] was 5.85% (inactive) and 0.6% (inactive); in experiment [2] it was -9.8% (inactive) and -2.35% (inactive); in experiment [3], -3.05% (inactive) and -3.7% (inactive); in experiment [4] it was 5.8% (inactive) and 23% (inactive); in experiment [5], 4.5% (inactive) and -1.45% (inactive); in experiment [6], -3.4% (inactive) and -0.8% (inactive).
For the compound `c1ccc(CSSCc2ccccc2)cc1`, the growth inhibition was 9.45% (inactive) and -1.4% (inactive) in experiment [1]; -0.35% (inactive) and -3.15% (inactive) in experiment [2]; 3% (inactive) and 1.85% (inactive) in experiment [3]; -5.5% (inactive) and -8.2% (inactive) in experiment [4]; 4.9% (inactive) and -9.9% (inactive) in experiment [5]; 15.3% (inactive) and -14.1% (inactive) in experiment [6].
`C1=C(c2cccc3ccccc23)CCCC1`: the growth inhibition in experiment [1] was -2.85% (inactive) and 18.2% (inactive); in experiment [2], 7.45% (inactive) and -4.1% (inactive); in experiment [3], -12.4% (inactive) and -5.1% (inactive); in experiment [4] it was -0.1% (inactive) and 8.1% (inactive); in experiment [5], 2.65% (inactive) and 11.7% (inactive); in experiment [6] it was 6.9% (inactive) and -9.2% (inactive).
Regarding `C=C1C(=O)OC2/C=C(/C)C3CC(O)C(C)(CC(OC(=O)/C(C)=C/C)C12)O3` (configuration not stated), the growth inhibition in experiment [1] is -9.75% (inactive) and -7.75% (inactive); in experiment [2] it was -12.9% (inactive) and -20.4% (inactive); in experiment [3], -6.85% (inactive) and 0.45% (inactive); in experiment [4], 13.4% (inactive) and 8.45% (inactive); in experiment [5] it was -5.25% (inactive) and -26.3% (inactive); in experiment [6], -5.35% (inactive) and 2.9% (inactive).
For the compound `CCC(C)NC(=O)C1C2CC3OC(=O)C1C3C2` (configuration not stated), the growth inhibition in experiment [1] was 9.85% (inactive) and -12.7% (inactive); in experiment [2], -4.55% (inactive) and 5.6% (inactive); in experiment [3], -2.75% (inactive) and -18.9% (inactive); in experiment [4] it was -42.8% (inactive) and -40.3% (inactive); in experiment [5], -9.5% (inactive) and -6.5% (inactive); in experiment [6], 3.1% (inactive) and -5.65% (inactive).
Regarding `CC(=O)Nc1ccc(C=O)cc1`, the growth inhibition in experiment [1] is 13.1% (inactive) and 25.1% (inactive); in experiment [2] it was 3.5% (inactive) and 19.1% (inactive); in experiment [3], 14.8% (inactive) and 24.1% (inactive); in experiment [4], -18.1% (inactive) and 8.75% (inactive); in experiment [5] it was -4.15% (inactive) and -9.2% (inactive); in experiment [6], 4.9% (inactive) and 28% (inactive).
Regarding `N#CC1OC1c1cccc[n+]1[O-]` (configuration not stated), the growth inhibition is 9.05% (inactive) and 4.6% (inactive) in experiment [1]; -7.8% (inactive) and -3.3% (inactive) in experiment [2]; 0.85% (inactive) and -8.7% (inactive) in experiment [3]; -45.9% (inactive) and -29.5% (inactive) in experiment [4]; -11.7% (inactive) and -13.9% (inactive) in experiment [5]; -3.15% (inactive) and 8.5% (inactive) in experiment [6].
Consider `O=C(O)c1cccc(S(=O)(=O)O)c1`, for which the growth inhibition is -22.6% (inactive) and -9.2% (inactive) in experiment [1]; -40.5% (inactive) and -8.4% (inactive) in experiment [2]; -1.2% (inactive) and -9.2% (inactive) in experiment [3]; -14.1% (inactive) and 13% (inactive) in experiment [4]; -2.05% (inactive) and 0% (inactive) in experiment [5]; 0.4% (inactive) and 2.45% (inactive) in experiment [6].
For `CCCCCCCc1ccc(OC2OC(COC(C)=O)C(OC(C)=O)C(OC(C)=O)C2OC(C)=O)cc1` (configuration not stated), the growth inhibition in experiment [1] was -7% (inactive) and -26.1% (inactive); in experiment [2], -12.1% (inactive) and 13.8% (inactive); in experiment [3] it was -30.4% (inactive) and 1.4% (inactive); in experiment [4], -7.45% (inactive) and 37.9% (inactive); in experiment [5], 5.55% (inactive) and 9.7% (inactive); in experiment [6], -6% (inactive) and 10.6% (inactive).
Consider `CC(CCC(C)C(=O)O)C(=O)O` (configuration not stated), for which the growth inhibition in experiment [1] was -10.1% (inactive) and 40.4% (inactive); in experiment [2], -12.8% (inactive) and 9.8% (inactive); in experiment [3] it was -2.05% (inactive) and 15.4% (inactive); in experiment [4], 12.2% (inactive) and 13% (inactive); in experiment [5] it was -15.1% (inactive) and 22.6% (inactive); in experiment [6], -0.25% (inactive) and 27.9% (inactive).
Take `CCCc1ccc(OC2OC(COC(C)=O)C(OC(C)=O)C(OC(C)=O)C2OC(C)=O)cc1` (configuration not stated): the growth inhibition in experiment [1] is -7% (inactive) and -12.6% (inactive); in experiment [2] it was -9.65% (inactive) and 2.4% (inactive); in experiment [3], -13.5% (inactive) and 9.65% (inactive); in experiment [4] it was -5.25% (inactive) and 3.95% (inactive); in experiment [5], -37% (inactive) and 5.1% (inactive); in experiment [6] it was -8.05% (inactive) and 4.1% (inactive).
`Nc1cc(S(=O)(=O)O)ccc1Cl`: the growth inhibition in experiment [1] was 2.8% (inactive) and 1% (inactive); in experiment [2], -15.7% (inactive) and -2.75% (inactive); in experiment [3] it was 11.2% (inactive) and -20.6% (inactive); in experiment [4], 10.1% (inactive) and -43.9% (inactive); in experiment [5], 6.95% (inactive) and 14.1% (inactive); in experiment [6], 3.95% (inactive) and -13.1% (inactive).
In the case of `C1OC2COCOC2C2OCOCC2O1` (configuration not stated), the growth inhibition was -22.8% (inactive) and -3% (inactive) in experiment [1]; -17.2% (inactive) and -9.95% (inactive) in experiment [2]; -17.4% (inactive) and -7.85% (inactive) in experiment [3]; -33.5% (inactive) and -14.5% (inactive) in experiment [4]; -13.3% (inactive) and 0.85% (inactive) in experiment [5]; -4.45% (inactive) and -4.65% (inactive) in experiment [6].
As for `CC(O)(c1cccc(Cl)c1)C(c1ccccc1)c1ccccn1` (configuration not stated), the growth inhibition in experiment [1] is 82.6% (active) and 97.7% (active); in experiment [2], 79.2% (active) and 97.9% (active); in experiment [3] it was 95% (active) and 97.8% (active); in experiment [4], 19.8% (inactive) and 92.2% (active); in experiment [5], 46.8% (inactive) and 97.4% (active); in experiment [6], 79.7% (active) and 97% (active).
For the compound `CC(C)(C)c1cc([N+](C)(C)C)cc(C(C)(C)C)n1`, the growth inhibition is 1.6% (inactive) and 19.6% (inactive) in experiment [1]; -5.3% (inactive) and 8.25% (inactive) in experiment [2]; 1.05% (inactive) and 14.8% (inactive) in experiment [3]; 2.3% (inactive) and -16.7% (inactive) in experiment [4]; 20.6% (inactive) and -2.05% (inactive) in experiment [5]; 6.3% (inactive) and -5.55% (inactive) in experiment [6].
As for `CN(/N=C/c1ccccc1)C(=N)N`, the growth inhibition was -3.6% (inactive) and 5.4% (inactive) in experiment [1]; -5.4% (inactive) and 4.15% (inactive) in experiment [2]; -10.2% (inactive) and 13.2% (inactive) in experiment [3]; -40.6% (inactive) and 11.2% (inactive) in experiment [4]; -12.8% (inactive) and -5.6% (inactive) in experiment [5]; -2.3% (inactive) and 2.05% (inactive) in experiment [6].
Take `Cc1ccc(C(=O)/C=C/c2ccc3c(c2)OCO3)cc1`: the growth inhibition in experiment [1] was -6.75% (inactive) and 8.6% (inactive); in experiment [2], 16% (inactive) and -4.7% (inactive); in experiment [3] it was 13.6% (inactive) and 21.4% (inactive); in experiment [4], -8.95% (inactive) and -1.75% (inactive); in experiment [5], 29.4% (inactive) and 25.3% (inactive); in experiment [6] it was 15.4% (inactive) and 37% (inactive).
Turning to `NC1CCCCCCC1`, the growth inhibition in experiment [1] was 4.85% (inactive) and 5.55% (inactive); in experiment [2], -4.95% (inactive) and 2.2% (inactive); in experiment [3], 0.75% (inactive) and 3.8% (inactive); in experiment [4], -4.2% (inactive) and 1% (inactive); in experiment [5] it was 9.85% (inactive) and 3.6% (inactive); in experiment [6] it was 0.55% (inactive) and 2.7% (inactive).

The record behind these values is PubChem BioAssay (NCI).
